From PubChem BioAssay (NCI)
The panel holds about 83,000 compounds, 20% with a hit somewhere; the sample as a whole holds those more often.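 Method: cells in 96-well plates; compound added at one concentration; 48 h incubation; percent growth measured; values under 10 scored active.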 Values without a mark were called inactive. Activity calls are given as the source filed them.

How the values were obtained:
Test in all cases: NCI-60 one-dose screen, 48 h (100 = growth as untreated, 0 = no growth, -100 = all killed)
Conditions in all cases: 10 µM unless noted
[1] = test system: HCT-15 colon
[2] = test system: HT29 colon
[3] = test system: SNB-75 CNS
[4] = test system: SNB-19 CNS
[5] = test system: U251 CNS
[6] = test system: PC-3 prostate
[7] = test system: SK-MEL-5 melanoma
[8] = test system: UACC-62 melanoma
[9] = test system: LOX IMVI melanoma
[10] = test system: SK-MEL-28 melanoma

| Compound | growth [1] | growth [2] | growth [3] | growth [4] | growth [5] | growth [6] | growth [7] | growth [8] | growth [9] | growth [10] |
| --- | --- | --- | --- | --- | --- | --- | --- | --- | --- | --- |
| O=C(O)c1ccc(-n2cc(/C=N/Nc3ccccc3)c(-c3ccc(F)cc3F)n2)cc1 | 51.4% | 90.5% | 78.2% | 84.3% | 85.9% | 51.9% | 58% | -14.3% (active) | 18.5% | 74.1% |
| Cc1ccc2c(c1)=C/C(=C\c1cc(-c3ccccc3)oc1O)C(=O)N=2 | 97.6% | 108% | 93.5% | 107% | 109% | 96.3% | 105% | 101% | 94.4% | 104% |
| C/C(=N\O)c1ccc(Cl)cc1 | 112% | 108% | 89.6% | 104% | 103% | 86.3% | 108% | 95% | 105% | 122% |
| CCN(CC)c1ccc(\C=N/N=C(N)/C(N)=N\N=C/c2ccc(N(CC)CC)cc2)cc1 | 92.4% | 99.2% | 93% | 113% | 97.9% | 97.1% | 97.1% | 104% | 101% | 105% |
| N#Cc1ccc(O)c(C2=NCC(c3cccc(Oc4ccccc4)c3)O2)c1 (stereo not given) | 26.8% | 13.8% | 51.7% | 22.3% | 3.98% (active) | 31.4% | 32.7% | -1.59% (active) | 23% | 37.5% |
| Cc1cc(C(=O)O)c(C)n1-c1cccc(C(=O)O)c1 | 9.52% (active) | 28.4% | 121% | 87% | 64.2% | 98.4% | 95.8% | 85.1% | 65% | 102% |
| CCOC(=O)n1cc(-c2nonc2-c2cn(C(=O)OCC)c3ccc(Br)cc23)c2ccccc21 | 76.8% | 76.1% | 73.1% | 93.5% | 89.8% | 69% | 82.3% | 58.7% | 74.6% | 100% |
| CC(=O)Oc1ccc(/C(=C(\C)c2ccc(Cl)cc2)c2ccc(OCCN3CCCCC3)cc2)cc1 | -16.3% (active) | -25.9% (active) | 41.7% | 42.2% | 18.3% | 28.1% | 37.1% | 42.8% | -65% (active) | -48.5% (active) |
| COc1cccc(CNc2ccc3ncnc(Nc4ccc(F)c(Cl)c4)c3c2)c1 | 53.2% | 88.3% | 79.3% | 69% | 71.4% | 52.7% | 89.5% | 81.1% | 69.8% | 107% |
| S=c1sc2c(Cl)nc(-c3cccnc3)nc2n1-c1ccccc1 | -32.6% (active) | -53.8% (active) | 57.1% | 25.2% | 7.95% (active) | 1.75% (active) | 76.3% | -10.2% (active) | -52% (active) | -58.2% (active) |
| O=C(/C=C/c1cccs1)Nc1ncc(Cc2ccccc2F)s1 | 27.1% | 8.61% (active) | -7.95% (active) | 28.9% | 17% | 29.6% | 6.05% (active) | 16.8% | 20.4% | 54.4% |
| O=C(Nc1ccccc1O)c1ccc(CNC(=O)c2sccc2Nc2ccnc(C(F)(F)F)c2)cc1 | 47.6% | 53% | 36.9% | 68.9% | 40.6% | 35.2% | 25.1% | 27.7% | 53.6% | 63.6% |
| N#CC1=C(c2ccccc2)Nc2c(c(-c3ccc(Cl)cc3)nn2-c2ccccc2)C12C(=O)Nc1ccc(Cl)cc12 (stereo not given) | 61.8% | 47.8% | 6.22% (active) | 70.5% | 64% | 51% | 87.5% | 66% | 77.5% | 90.8% |
